Measured values reported in the supplement of paper PMC10338343.
± gives the standard deviation. The full ranking holds about 8,200 sequences; the median of “pre-steady-state target cleavage rate” is about 0.024, and the highest 2% start at about 1.3. This excerpt belongs to a sample that is enriched for the highest values.

Test system: MIWI (PIWIL1) piRISC loaded with L1MC piRNA (30 nt)
Assay: pre-steady-state target cleavage rate (min^-1); MIWI and MILI are mouse PIWI proteins and EfPiwi is from a freshwater sponge; tags in brackets are library labels; higher = faster piRNA-guided slicing of the target
Settings: guide: L1MC piRNA 5'p-UAACUAAAUACUAUGCAAGCUGUAGGUCCU
Outline: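 Sequencing of uncleaved targets, normalised to depth and to weakly complementary targets, was the readout of this Cleave-'n-Seq assay. A transcribed, DNA-blocked target RNA library (0.1 nM) was mixed with 1 nM active affinity-purified piRISC carrying one synthetic guide, with or without 500 nM GTSF1 partner protein, in HEPES–potassium acetate buffer at 33 °C for 0–8 or 0–960 min. Three trials were pooled, k3 was capped at 0.0001 min^-1, and a burst-and-steady-state fit gave the pre-steady-state cleavage rate.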

[1] = auxiliary factor: 500 nM mouse GTSF1
[2] = auxiliary factor: none (no GTSF1)

| Sequence | pre-steady-state target cleavage rate [1] | pre-steady-state target cleavage rate [2] |
| --- | --- | --- |
| AGGACCUACAGCUUGCAUAGUAAUUAGAAA | 0.475 ± 0.071 | 0.00445 ± 0.0038 |
| UCCUGGAACAGCUUGCAUAGUUUUUUGUUA | 0.197 ± 0.025 | 0.0238 ± 0.0057 |
| UCCACCUACAGCAUGGAUAGUAUUUAGUUA | 1.34 ± 0.062 | 0.0231 ± 0.0039 |
| UCCUGGUACAGCUUGCAUCGUAUUUAGUUA | 0.203 ± 0.024 | 0.0269 ± 0.0059 |
| UGGACCUACACCUUGGAUAGUAUUUAGUUA | 0.815 ± 0.069 | 0.0418 ± 0.0063 |
| UGGACCUACAGCUUGCAUAGUAUAUAGUUA | 0.892 ± 0.062 | 0.0341 ± 0.0087 |
| UCGACCAACAGCUUGCAUAGUAUUUAGUUA | 1.62 ± 0.054 | 0.0825 ± 0.014 |
| UCCUGGAAGAGCUUGCUUAGUAUUUAGUUA | 0.761 ± 0.051 | 0.0227 ± 0.0089 |
| UCCACCUACAACUUGCAUAGUAUUUAGUUA | 0.869 ± 0.025 | 0.0505 ± 0.0067 |
| UCCACCUACAGCUUGCAUAGUAUUUAGGUA | 0.3 ± 0.054 | 0.00404 ± 0.0029 |
| UCCUGGAUGUCGAACGUAAGUAUUUAGUAUA | < 0.0001 | – |
| UCGACCUUCUGCUUGCAUAGUAUUUAGUUA | 1.45 ± 0.048 | 0.0653 ± 0.011 |
| UGGCACCUACAGCUUGCAUAGUAUUUAGUUA | 2.2 ± 0.89 | – |
| UCCUGGAACAGCUUGCAUAGUAUUUAGUAA | 0.685 ± 0.046 | 0.0337 ± 0.0083 |
| UCCUGGUUGAGCUUGCAUAGUAUUUAGAAA | 0.135 ± 0.024 | 0.00555 ± 0.0033 |
| UCCUGGAACAGCUUGCAAAGUAUAUAGUUA | 0.459 ± 0.037 | 0.0164 ± 0.0061 |
| ACGGACCUACAGCUUGCAUAGUAUUUAGUUA | 1.24 ± 0.072 | 0.0796 ± 0.016 |
| UCCUGCUUCAGCUAGCAUAGUAUUUAGUUA | 1.32 ± 0.056 | 0.0109 ± 0.0042 |
| UCCACCAACAGCUUCCAUAGUAUUUAGUUA | 0.0426 ± 0.015 | 0.00399 ± 0.0017 |
| AGGACCUACAGCUUGCAUAGUUAAAUCAAA [g10:g30:cont:t1A] | 0.159 ± 0.046 | – |

| Sequence | pre-steady-state target cleavage rate [1] | pre-steady-state target cleavage rate [2] |
| --- | --- | --- |
| UCCUGGUUCAGGUUGCAUAGUAUUUAGUUA | 0.711 ± 0.051 | 0.0138 ± 0.0041 |
| UGGACGUACAGCUUGCAUUGUAUUUAGUUA | 0.79 ± 0.05 | 0.0432 ± 0.01 |
| UCCUCCUGCAGCUUGCAUAGUAUUUAGUUA | 1.1 ± 0.053 | 0.0513 ± 0.0088 |
| UCGUGGUACAGCUUGCAUAGUAUUUAGUUA | 1.23 ± 0.038 | 0.0818 ± 0.014 |
| UGGACCUACAGCUUGCAAAGUAUUUAGUAA | 1.13 ± 0.074 | 0.0219 ± 0.006 |
| UCGUCCUACAGCUUGCAAAGUAUUUAGUUA | 1.3 ± 0.032 | 0.0388 ± 0.0068 |
| UCCUGGUACACCUUGCAUAGUAUUUUGUUA | 0.436 ± 0.1 | 0.00901 ± 0.0027 |
| UCGACCUACAGCUGUGCAUAGUAUUUAGUUA | 1.42 ± 0.073 | 0.0386 ± 0.0081 |
| UCCACCUACUGCUUGCAUAGUAUUUAGAUA | 0.253 ± 0.043 | 0.0104 ± 0.0021 |
| UGGACGUACAGCUUGGAUAGUAUUUAGUUA | 1.4 ± 0.054 | 0.0597 ± 0.01 |
| UCCUGGUACAGCUUGCAUAGUAUUUGGUUA | 0.449 ± 0.037 | 0.0417 ± 0.0074 |
| UCCUGGUACAGCUUGCAUAGUAGUUAGUUA | 0.433 ± 0.051 | 0.0224 ± 0.0045 |
| UCCUCCUACAGCUUGCAUACUAUUUAGAUA | 0.0831 ± 0.015 | 0.0075 ± 0.0022 |
| UGGACCUACAGACUUGCAUAGUAUUUAGUUA | 1.13 ± 0.1 | 0.0446 ± 0.0075 |
| UCCAGCUACACCUUGCAUAGUAUUUAGUUA | 0.797 ± 0.034 | 0.0443 ± 0.0068 |
| UCGACCUACAGCUUGGUUAGUAUUUACAAA | 0.0826 ± 0.02 | – |
| UCCUGCUACAGCUUGCAUAGUAAUUUCAAA | 0.278 ± 0.074 | – |
| UCCUGGAACAGCUGGCAUAGUAUUUAGUUA | 0.759 ± 0.038 | 0.0271 ± 0.0057 |
| UCCUGGAUGAGCUUGCAUAGUGUUUAGUUA | 0.708 ± 0.06 | 0.0494 ± 0.01 |
| AGGACCUACUGCUUGCAUUGUAUUUAGUUA | 0.892 ± 0.03 | 0.0384 ± 0.008 |

| Sequence | pre-steady-state target cleavage rate [1] | pre-steady-state target cleavage rate [2] |
| --- | --- | --- |
| UGGACCAACAGCUUGGAUAGUAUUUAGUUA | 1.49 ± 0.054 | 0.0691 ± 0.011 |
| UCGACCUACAGCUUGCAUAGUAUUCUAGUUA | 0.882 ± 0.094 | 0.0316 ± 0.0072 |
| UCCUGGAACAGCUUGCAUAGUAUUUAGUUA [g2:g23:cont:t1A] | 1.18 ± 0.034 | 0.0833 ± 0.014 |
| UCCUGGAACACCUUGGAUAGUAUUUAGUUA | 0.286 ± 0.038 | 0.00651 ± 0.0022 |
| AGGACCUACAGCUUGCAUUGUAUAUAGUUA | 0.395 ± 0.031 | 0.0219 ± 0.0046 |
| UGGACCUACAGCUUGGAUAGUAUUUAGUUA | 1.65 ± 0.068 | 0.0735 ± 0.013 |
| UCGACGUACAGCUUGCAUAGUAUUUAGUUA | 1.56 ± 0.046 | 0.0711 ± 0.011 |
| UGGACCGACAGCUUGCAUAGUAUUUAGUUA | 1.45 ± 0.076 | 0.0713 ± 0.013 |
| UCGACCUACAGCAUGGAUAGUAUUUAGUUA | 1.59 ± 0.076 | 0.0294 ± 0.005 |
| AGGACCUACAGCAUGCAUAGUAUUUAGAAA | 0.577 ± 0.059 | 0.00715 ± 0.0031 |
| UCGACCUACAGCUUGGAUAGUAUUUAGAAA | 0.372 ± 0.044 | 0.00679 ± 0.002 |
| UCCUGCUUCAGCAUGCAUAGUAUUUAGUUA | 1.32 ± 0.078 | 0.0171 ± 0.0036 |
| AGGACCUACAGCAUGGAUAGUAUUUAGUUA | 1.57 ± 0.086 | 0.0502 ± 0.0089 |
| UCCUGGAACAGCUUGCAUAGUAUUCUAGUUA | 0.285 ± 0.041 | 0.0119 ± 0.0031 |
| UCCUGGAUGUGCUUGCAUUGUUUUUAGUUA | 0.0048 ± 0.0031 | – |
| UCCACCUACAGCUUGCAUUCAAUUUAGUUA | 0.0179 ± 0.0084 | – |
| UGGACCUACUGCUUGCUUAGUAUUUAGUUA | 1.4 ± 0.081 | 0.0402 ± 0.0083 |
| UCCACCUACACGUUGCAUAGUAUUUUCAAA | 0.22 ± 0.036 | – |
| UCGACCUACACCUUGCAUAGUAUUUACUUA | 0.254 ± 0.034 | 0.0244 ± 0.0036 |
| UCCUCCUACAGCUUGCAUAGUAUAUUGUUA | 0.368 ± 0.033 | 0.0145 ± 0.0039 |
